Among the data in PubChem BioAssay (Tox21) are Potency values, retold here.

Structures are written as SMILES. Calls of active or inactive are those of the source. Where a call stands in place of a potency, no number is given. Calls follow the shape of the dose curve; as a rule, active = well fitted activation curve with a large enough effect in the repeat runs; inconclusive = weak or mixed curves; inactive = flat fitted curve, though single readings scatter.
Potency is read from the fitted curve at half-maximal effect.

The nature of this assay: A CellTox Green Cytotoxicity Assay to monitor cytotoxicity in HEK293 cells - 0 hour (AID 1224869). Also: nearly all actives have a fitted effect of over 50% in size. The note with it: CellTox Green fluorescence; series mostly up to 76.8 µM. From the text:
National Center for Advancing Translational Sciences [NCATS]
NIH Chemical Genomics Center [NCGC]
U.S. Environmental Protection Agency [EPA]
National Institutes of Environmental Health Sciences [NIEHS]
National Toxicology Program [NTP]
Cell-based models are critical for drug discovery. Determining the natural cytotoxic effects resulting from test compounds is an essential research activity. A CellTox Green Cytotoxicity Assay to monitor cytotoxicity in real time of continues cell culture during 40 hours of the compound treatment was used to screen Tox21 10K library compounds in Hek293 cells. CellTox Green Cytotoxicity Assay is a nonlytic, homogeneous, biofluorescent method to measure cytotoxicity in cell culture after experimental manipulation. The assay system uses a proprietary asymmetric cyanine dye that is excluded from viable cells but preferentially stains the dead cell's DNA. […] Viable cells produce no appreciable increases in fluorescence. Therefore, the fluorescence signal produced by the binding interaction with dead cell DNA is proportional to cytotoxicity.
The mixture of Hek293 cell suspension and reagents were dispensed at 600cells/6 ul/well in 1536-well tissue culture treated black solid bottom plates using a Multidrop dispenser. After the assay plates were incubated at a 37 C/5% CO2 incubator for 5 hours, 23 nL of compounds dissolved in DMSO, positive and negative controls was transferred to the assay plate by a pintool work station. The plates were incubated at 37 C for 40 hours. The fluorescence intensity were measured at 0h, 8h, 16h, 24h, 32h and 40h time points using ViewLux plate reader during compound treatment.
With `O=c1c(C2CC(c3ccc(-c4ccc(Br)cc4)cc3)Cc3ccccc32)c(O)sc2ccccc12` (stereo not given), the Potency result is “inactive”.

For the compound `ClC1=C(Cl)C2(Cl)C3C(Cl)C(Cl)CC3C1(Cl)C2(Cl)Cl` (stereo not given), the Potency result is “inactive”.

With `CCCCCCCCCCCCBr`, the Potency result is “inactive”.

With `CN(C)c1ccc(N=Nc2ccccc2)cc1`, the Potency entry is “inactive”.

On to `CCCCCCCCCCCCCN1CC(C)OC(C)C1` (stereo not given), for which the Potency result was “inactive”.

With `C=CC(=O)OCCCCOC(=O)C=C`, the Potency entry is “inactive”.

Regarding `CC(=O)[O-].CC(=O)[O-].O.O.[Cd+2]`, the Potency result was “inactive”.

As to `CC(Cl)CN(C)C` (stereo not given), the Potency entry is “inactive”.

For the compound `COP(=S)(OC)Oc1cc(Cl)c(Br)cc1Cl`, the Potency entry is “inactive”.

In the case of `CCCCN(CCCC)C(=S)[S-].CCCCN(CCCC)C(=S)[S-].[Zn+2]`, the Potency entry is “inactive”.

As for `ClC1=C(Cl)[C@]2(Cl)[C@@H]3[C@@H]4C[C@@H]([C@H]5O[C@@H]45)[C@@H]3[C@@]1(Cl)C2(Cl)Cl`, the Potency is 43.6 µM (active).

Regarding `Nc1c(Oc2ccccc2)cc(O)c2c1C(=O)c1ccccc1C2=O`, the Potency result was “inactive”.

For `CCOP(=S)(OCC)OC(Cl)C(Cl)(Cl)Cl` (stereo not given), the Potency entry was “inactive”.

Regarding `Oc1c(Cl)c(Cl)cc(Cl)c1Cl`, the Potency result was “inactive”.

For `BrCC(Br)c1ccccc1` (stereo not given), the Potency entry was “inactive”.

Regarding `COc1ccc(OC)c(CC(C)N)c1` (stereo not given), the Potency entry was “inactive”.

Regarding `CC[C@H]1C[C@@H]2C[C@H]3c4[nH]c5ccc(OC)cc5c4CCN(C2)[C@@H]13`, the Potency entry is “inactive”.

`CC(C)C1CCC(Cc2ccc(Cl)cc2)C1(O)Cn1cncn1` (stereo not given): the Potency entry was “inactive”.

As for `O=[N+]([O-])c1c2ccccc2cc2ccccc12`, the Potency entry was “inactive”.

As to `Oc1ccccc1Br`, the Potency entry is “inactive”.

With `O=C(CCl)Nc1ccccc1`, the Potency entry was “inactive”.

In the case of `Clc1ccc(COC(Cn2ccnc2)c2ccc(Cl)cc2Cl)cc1` (stereo not given), the Potency entry was “inactive”.

Consider `CCCCCCCCCCCCCCCCCCn1cc[n+](C)c1`, for which the Potency result was “inactive”.

Take `CCc1ccccc1C`: the Potency result was “inactive”.

With `BrC(Br)Br`, the Potency entry was “inactive”.

Take `COc1cc(N)c(Cl)cc1C(=O)NC1CN2CCC1CC2` (stereo not given): the Potency entry was “inactive”.

With `O=[N+]([O-])O.O=[N+]([O-])O.[Cd]`, the Potency entry was “inactive”.

For `N#CC(Cl)Cl`, the Potency entry was “inactive”.

Turning to `Oc1ccc(I)cc1`, the Potency entry is “inactive”.

As to `CC1(C)[C@H](C(=O)O[C@H](C#N)c2cccc(Oc3ccccc3)c2)[C@@H]1/C=C(\Cl)C(F)(F)F`, the Potency result was “inactive”.

Regarding `CC(C)(C)OO`, the Potency result is “inactive”.

In the case of `Clc1ccc(-c2ccccc2)cc1`, the Potency entry was “inactive”.

`Cn1cc(C2=C(c3cn(C4CCN(Cc5ccccn5)CC4)c4ccccc34)C(=O)NC2=O)c2ccccc21`: the Potency result is “inactive”.

Take `CC1(C)C(/C=C(\Cl)C(F)(F)F)C1C(=O)OC(C#N)c1cccc(Oc2ccccc2)c1` (stereo not given): the Potency entry was “inactive”.

Turning to `CC(C)CCCCCCCOP(=O)(Oc1ccccc1)Oc1ccccc1`, the Potency result was “inactive”.

Consider `Clc1ccc(Oc2ccccc2)cc1`, for which the Potency result is “inactive”.

`CC1(c2ccc(Oc3ccccc3)cc2)OC(=O)N(Nc2ccccc2)C1=O` (stereo not given): the Potency result was “inactive”.

For `Clc1ccc(-c2ccc(Cl)c(Cl)c2Cl)c(Cl)c1Cl`, the Potency result is “inactive”.

For the compound `CCCN(CCC)CCc1c[nH]c2ccccc12`, the Potency entry was “inactive”.

For the compound `CCCCCCCCCCCCCC[P+](CCCCCC)(CCCCCC)CCCCCC` (tested in a mixture with another compound), the Potency entry was “inactive”.
